Consider 26 compounds from PubChem BioAssay AID868 (SRMLSC, 2007).

Screen size: about 190,000 compounds; about 3,500 (1.8%) were called active. What follows is part of a selection rich in actives, with near analogues and random picks from the rest. Unmarked numbers belong to inactive results.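 The calls were made as follows: active = inhibition above a set limit, 3 SD over mean compound inhibition (cut at about 8.4% in these data); inactive = the rest.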

A short description of this experiment: inhibitors of the yeast RAM network, primary screen, dse1pr::URA3 reporter, 5-FOA selection (AID 868).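 Also: 0% = DMSO-only wells with no growth and 100% = 10 µM 1-NA-PP1 full growth; inhibition rescues growth on 5-FOA so higher OD means more RAM inhibition.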 The note with it: S. cerevisiae dse1pr::URA3 reporter, 5-FOA growth OD615, 2 d; at 50 µM; stronger effect = higher value; analog-sensitive cbk1-as2 kinase mutant strain.
`CCOC(=O)c1cnc(-n2nc(C)cc2C)nc1-n1nc(C)cc1C`: the inhibition was 1.58%.
The same measure for `O=C1CCC(CCC(=O)N2CCCC(C(=O)c3ccc(Cl)cc3)C2)=NN1` (stereo unspecified): 2.49%; for `O=[N+]([O-])c1ccc2oc(-c3cccc(O)c3)nc2c1`: 13.2% (active); for `N#Cc1c(C(F)(F)F)cc(-c2ccccc2)nc1SCC(=O)N1CCOCC1`: 0.78%.
Turning to `COc1cccc(NC(=O)NCc2ccc(F)cc2)c1`, the inhibition was 5.02%.
The same measure for `COc1ccc(-n2cnc3cc(C(=O)NC4CCCC4)ccc32)cc1`: -0.87%; for `O=C(N/N=C\c1ccc(-c2ccc(Cl)c(Cl)c2)o1)C(=O)N1CCCC1`: 8.47% (active).
Under `CC1CCCCC1NC(=O)COC(=O)Cc1ccc(Br)cc1` (stereo unspecified) stands 1.96%.
In the case of `CCn1c(Cc2ccccc2)nnc1SCC(=O)Nc1ccccc1`, the inhibition is 1.42%.
The same measure for `C=C(C)C1CC=C(C)/C(=N/NC(=O)CCCNc2cccc(C)c2)C1` (stereo unspecified): 0.96%.
Take `COc1ccc(C2CC(c3cccs3)=NN2C(=O)CSc2nnc(N)s2)cc1OC` (stereo unspecified): the inhibition was 1.88%.
Under `Cc1ccc(NC(=S)NC(=O)c2ccc(-c3ccccc3)cc2)c(C)c1` stands 8.7% (active); under `CCn1c(SCC(=O)Nc2ccc(S(=O)(=O)Nc3onc(C)c3C)cc2)nnc1-c1ccccc1`, 4.88%.
The same measure for `OCCC1CN(Cc2ccccc2-c2ccco2)CCN1Cc1ccsc1` (stereo unspecified): 0.13%; for `COCc1c(C(=O)OCc2c(C)noc2C)oc2ccccc12`: 0.88%; for `O=C(NNC(=O)c1cc2c(s1)CCCC2)c1ccccc1`: 9.1% (active).
Take `O=C(CSc1ccccc1)Nc1nnc(/C=C/c2ccccc2)s1`: the inhibition was 3.72%.
Under `Cc1c(NC(=S)Nc2ccccc2)c(=O)n(-c2ccccc2)n1C` stands 2.71%.
Consider `C/C(N)=C(/C#N)C(=O)COC(=O)CNS(=O)(=O)c1ccc(C)cc1`, for which the inhibition is -0.96%.
The same measure for `COc1ccc(C(=O)CN(C(=O)c2ccc(Cl)cc2)N2C(=O)c3ccccc3C2=O)cc1`: 4.27%.
Under `CCOC(=O)C1(Cc2cccc(OC)c2)CCCN(S(=O)(=O)c2cccnc2)C1` (stereo unspecified) stands 0.14%.
The same measure for `COc1cccc(-c2nn(C)c3sc(C(=O)N4CCN(c5ccccc5)CC4)cc23)c1`: 8.94% (active); for `C=CCOc1c(CNn2cn[nH]c2=S)cccc1OC`: 0.75%; for `COc1ccc(/C=C(\NC(=O)c2ccc(OCC(C)C)cc2)C(=O)OCc2ccco2)cc1`: 11.7% (active).
For the compound `O=[N+]([O-])c1cccc(Nc2c3ccccc3nc3ccccc23)c1`, the inhibition is 0.27%.
Under `O=C(COc1ccccc1)NCc1ccc2c(c1)OCO2` stands 3.27%.
